The values that follow come from PMC5515408, “Sequence-specific DNA binding by MYC/MAX to low-affinity non-E-box motifs”.

In all, about 4,500 sequences were measured (“log2 normalized fluorescence”: median about -0.34, highest 2% from about 3.3 on). The sample as a whole holds a higher share of the highest values than the screen did.

In the test the target is MAX:MAX (p21) (human, UniProt P61244-2 1-151). As to the kind of experiment: protein-binding microarray (anti-MAX antibody); PBM: 15 mM Tris-HCl pH 7.5, 100 mM KCl, 0.075% NP40, 7.5 mM beta-mercaptoethanol, 375 ng/ul BSA, 8 ng/ul poly(dA-dT):(dA-dT), 550 ng complex, 60 min, room tempe; high values mean tight binding. The settings on record: protein: recombinant; tags: 6xHis; chain copies: 2; label: 3' end of printed strand (linker) attached to glass slide; dsDNA, one strand shown. In short, it runs like this: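 Binding, given as log2 normalized fluorescence, was measured on a custom Agilent glass array. The array bore ~5000 unique 12-nt sequences spotted in triplicate and converted to double strands by primer extension. It was incubated with 550 ng of human His-tagged MYC:MAX or MAX:MAX dimers from E. coli for 60 min at room temperature in Tris-KCl buffer, pH 7.5, with NP40, BSA and poly(dA-dT) competitor, and bound protein was detected with anti-MAX and secondary antibodies and scanned at 543 nm.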
MAX:MAX (p21), sequence (P61244 other isoform, or with tags, fused parts or gaps): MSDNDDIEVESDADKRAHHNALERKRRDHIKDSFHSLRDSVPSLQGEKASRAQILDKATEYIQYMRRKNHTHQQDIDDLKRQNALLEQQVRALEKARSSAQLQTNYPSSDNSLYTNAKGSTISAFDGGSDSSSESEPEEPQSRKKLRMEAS
“CCGGCTGACCCAGTGTATTAATAGCTAAGATTACTATATCGACG”: the binding signal is -0.0826 log2 normalized fluorescence. In the case of “CCGGCTGACACGTGCAATTAATAGCTAAGATTACTATATCGACG”, the binding signal was 3.47 log2 normalized fluorescence. Turning to “CCGGCTCACACGTTTTATTAATAGCTAAGATTACTATATCGACG”, the binding signal was 3.25 log2 normalized fluorescence.

With “CCGGCTTACACGTGGTTTTAATAGCTAAGATTACTATATCGACG”, the binding signal was 3.22 log2 normalized fluorescence. Consider “CCGGCTGCCCCGTGGTATTAATAGCTAAGATTACTATATCGACG”, for which the binding signal was 2.88 log2 normalized fluorescence. With “CCGGCTGACATTCAGTATTAATAGCTAAGATTACTATATCGACG” the figure was 0.265 log2 normalized fluorescence. Next, “CCGGCTGATACGCCGTATTAATAGCTAAGATTACTATATCGACG”: -0.497 log2 normalized fluorescence; “CCGGCTGACGTACAGTATTAATAGCTAAGATTACTATATCGACG”: -0.0346 log2 normalized fluorescence; “CCGGCCCACACGTGGTATTAATAGCTAAGATTACTATATCGACG”: 2.95 log2 normalized fluorescence.

“CCGGCTGACACATGGTTTTAATAGCTAAGATTACTATATCGACG”: the binding signal is 3.37 log2 normalized fluorescence. With “CCGGCCGCCACGTAGTATTAATAGCTAAGATTACTATATCGACG” the figure was 1.58 log2 normalized fluorescence; with “CCGGCTGCCACGACGTATTAATAGCTAAGATTACTATATCGACG”, 1.79 log2 normalized fluorescence; with “CCGGCTGATCAGAGGTATTAATAGCTAAGATTACTATATCGACG”, -0.421 log2 normalized fluorescence. On to “CCGGCTGAAAAACCGTATTAATAGCTAAGATTACTATATCGACG”, for which the binding signal is -0.672 log2 normalized fluorescence. Next, “CCGGCTGATGAACAGTATTAATAGCTAAGATTACTATATCGACG”: -0.468 log2 normalized fluorescence; “CCGGCTGACACGTGTAGTTAATAGCTAAGATTACTATATCGACG”: 3.17 log2 normalized fluorescence; “CCGGCCGACATGTGGTGTTAATAGCTAAGATTACTATATCGACG”: 3.43 log2 normalized fluorescence.

With “CCGGCAAACACGTTGTATTAATAGCTAAGATTACTATATCGACG”, the binding signal is 3.31 log2 normalized fluorescence. Next, “CCGGCGCACACGTGCTATTAATAGCTAAGATTACTATATCGACG”: 3.04 log2 normalized fluorescence.

As for “CCGGCCGCCACGTGGTCTTAATAGCTAAGATTACTATATCGACG”, the binding signal was 3.44 log2 normalized fluorescence.

As for “CCGGCGGACCCGTGGTATTAATAGCTAAGATTACTATATCGACG”, the binding signal is 2.46 log2 normalized fluorescence. As to “CCGGCTGACACGTGTTGTTAATAGCTAAGATTACTATATCGACG”, the binding signal is 3.32 log2 normalized fluorescence. Next, “CCGGCTGAGGCGGCGTATTAATAGCTAAGATTACTATATCGACG”: -0.641 log2 normalized fluorescence; “CCGGCTGACACGTCGAATTAATAGCTAAGATTACTATATCGACG”: 1.45 log2 normalized fluorescence; “CCGGCACGCACGTGGTATTAATAGCTAAGATTACTATATCGACG”: 3.29 log2 normalized fluorescence. Next, “CCGGCTGACACGTGTGGTTAATAGCTAAGATTACTATATCGACG”: 3.39 log2 normalized fluorescence; “CCGGCACCCACGTGGTATTAATAGCTAAGATTACTATATCGACG”: 3.35 log2 normalized fluorescence; “CCGGCTCGCACGTGGAATTAATAGCTAAGATTACTATATCGACG”: 3.31 log2 normalized fluorescence. Next, “CCGGCTGACACGTGGTCTTAATAGCTAAGATTACTATATCGACG”: 3.21 log2 normalized fluorescence. With “CCGGCTGATTACGTGTATTAATAGCTAAGATTACTATATCGACG”, the binding signal is 0.238 log2 normalized fluorescence. On to “CCGGCTGAGGCGCAGTATTAATAGCTAAGATTACTATATCGACG”, for which the binding signal is -0.509 log2 normalized fluorescence.

As to “CCGGCCCGCACGTGGTATTAATAGCTAAGATTACTATATCGACG”, the binding signal was 3.03 log2 normalized fluorescence. Next, “CCGGCTGATGGTCTGTATTAATAGCTAAGATTACTATATCGACG”: 0.348 log2 normalized fluorescence; “CCGGCTGACACGTTACATTAATAGCTAAGATTACTATATCGACG”: 3.06 log2 normalized fluorescence. With “CCGGCTGATGTTGAGTATTAATAGCTAAGATTACTATATCGACG” the figure was -0.163 log2 normalized fluorescence. With “CCGGCTAACACGTCGTATTAATAGCTAAGATTACTATATCGACG” the figure was 2.38 log2 normalized fluorescence; with “CCGGCTGAACCCAGGTATTAATAGCTAAGATTACTATATCGACG”, -0.34 log2 normalized fluorescence; with “CCGGCTGATGCCGCGTATTAATAGCTAAGATTACTATATCGACG”, 0.00246 log2 normalized fluorescence.

As for “CCGGCTACGACGTGGTATTAATAGCTAAGATTACTATATCGACG”, the binding signal is 2.57 log2 normalized fluorescence. For “CCGGCTGACACGCGGTATTAATAGCTAAGATTACTATATCGACG”, the binding signal is 3.1 log2 normalized fluorescence. With “CCGGCTTACACGTGATATTAATAGCTAAGATTACTATATCGACG” the figure was 3.31 log2 normalized fluorescence; with “CCGGCTGATCGTCAGTATTAATAGCTAAGATTACTATATCGACG”, -0.695 log2 normalized fluorescence. As to “CCGGCGAACACGTAGTATTAATAGCTAAGATTACTATATCGACG”, the binding signal was 2.25 log2 normalized fluorescence. Turning to “CCGGCTGCCATGTGGGATTAATAGCTAAGATTACTATATCGACG”, the binding signal is 3.34 log2 normalized fluorescence. Next, “CCGGCTGACACGTGTGTTTAATAGCTAAGATTACTATATCGACG”: 3.37 log2 normalized fluorescence; “CCGGCAAGCACGTGGTATTAATAGCTAAGATTACTATATCGACG”: 3.27 log2 normalized fluorescence; “CCGGCTGACACGTGATGTTAATAGCTAAGATTACTATATCGACG”: 3.13 log2 normalized fluorescence. With “CCGGCCGGCACGTGGTATTAATAGCTAAGATTACTATATCGACG” the figure was 3.27 log2 normalized fluorescence; with “CCGGCTCACACGTGATATTAATAGCTAAGATTACTATATCGACG”, 3.31 log2 normalized fluorescence; with “CCGGCGGGCACGTGGTCTTAATAGCTAAGATTACTATATCGACG”, 3.13 log2 normalized fluorescence. With “CCGGCTGATCCTACGTATTAATAGCTAAGATTACTATATCGACG” the figure was -0.737 log2 normalized fluorescence. “CCGGCTGACACGTGCCTTTAATAGCTAAGATTACTATATCGACG”: the binding signal is 3.18 log2 normalized fluorescence. Next, “CCGGCTGACATGTGGTTTTAATAGCTAAGATTACTATATCGACG”: 2.98 log2 normalized fluorescence. Next, “CCGGCTGACACGTGGAGTTAATAGCTAAGATTACTATATCGACG”: 2.99 log2 normalized fluorescence. With “CCGGCTTGCACGTGGTTTTAATAGCTAAGATTACTATATCGACG” the figure was 3.23 log2 normalized fluorescence; with “CCGGCTGACAAGTTGTATTAATAGCTAAGATTACTATATCGACG”, -0.304 log2 normalized fluorescence. Consider “CCGGCTGACATTTGGTGTTAATAGCTAAGATTACTATATCGACG”, for which the binding signal was -0.316 log2 normalized fluorescence.
